Laboratory results from PubChem BioAssay AID1903 (Southern Research Specialized Biocontainment Screening …, 2009).
Hit rate of the full screen: of about 310,000 compounds, about 1,200 (0.39%) were called active. The rule behind the calls is not given here. Only a sample is shown. Results with a measured potency or affinity are listed apart.

Biological target: Large T antigen (Simian virus 40) (UniProt P03070)
Test: TAg ATPase/helicase activity blockers – biochemical (AID 1903)
Conditions: SV40 large T antigen ATPase/helicase inhibition assay; at 20 µM; active compounds read high

Sequence of Large T antigen (Simian virus 40) (P03070 whole entry, looked up): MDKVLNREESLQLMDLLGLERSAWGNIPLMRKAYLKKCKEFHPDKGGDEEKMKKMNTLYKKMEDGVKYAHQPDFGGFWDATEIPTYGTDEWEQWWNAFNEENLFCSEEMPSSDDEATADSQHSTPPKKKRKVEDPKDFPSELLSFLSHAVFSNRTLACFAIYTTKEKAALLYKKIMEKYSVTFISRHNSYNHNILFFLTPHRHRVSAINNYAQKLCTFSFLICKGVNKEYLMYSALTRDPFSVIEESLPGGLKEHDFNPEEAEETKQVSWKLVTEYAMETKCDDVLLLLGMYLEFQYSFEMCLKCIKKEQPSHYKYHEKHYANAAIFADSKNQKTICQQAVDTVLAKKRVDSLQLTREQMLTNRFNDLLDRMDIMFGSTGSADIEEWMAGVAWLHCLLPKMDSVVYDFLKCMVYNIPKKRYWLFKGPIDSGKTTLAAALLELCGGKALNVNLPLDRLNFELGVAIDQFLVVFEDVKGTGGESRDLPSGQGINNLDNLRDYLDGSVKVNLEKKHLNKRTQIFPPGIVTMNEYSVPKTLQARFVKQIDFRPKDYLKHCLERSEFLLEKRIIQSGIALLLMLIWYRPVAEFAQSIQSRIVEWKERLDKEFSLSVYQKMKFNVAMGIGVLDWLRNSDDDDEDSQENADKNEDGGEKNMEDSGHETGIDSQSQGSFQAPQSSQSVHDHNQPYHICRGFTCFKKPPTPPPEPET

inhibition, inactive:
Cc1cc(-c2cc(-c3ccc(Cl)cc3)on2)nc(NCC2CC2)n1 19.1%
COC(C/C=C/[C@@H](O)[C@H](C)OCc1ccccc1)OC 7.24%
COc1cc2[nH]c(=O)n(CCCCCC(=O)NCCCN3CCOCC3)c(=O)c2cc1OC 9.95%
Nc1c(N)c2ccccc2oc1=O 3.21%
O=C1CCC(C(=O)NCCN2C(=O)S/C(=C\c3cccnc3)C2=O)=NN1 9.31%
COc1cc(/C=C2/NC(=O)N(CC(=O)Nc3cccc(C)c3)C2=O)ccc1OCC(N)=O 6.55%
CCOC(=O)c1[nH]c2ccccc2c1N=CN(CC)CC 13.2%
CCOC(=O)c1[nH]c2ccccc2c1NC(=S)Nc1ccccc1C 35.3%
CCCn1c(SCc2nc(N)nc(N3CCCCC3)n2)nc2c1c(=O)n(C)c(=O)n2C 27.3%
CC(C)N1C(=O)S/C(=C\c2ccc(-c3ccc(Cl)c(C(=O)O)c3)o2)C1=O 31%
CC1=NOC(=O)/C1=C\c1ccc(-c2cccc(Cl)c2)o1 2.49%
CC1=NOC(=O)/C1=C\c1ccc(-c2ccc(Br)cc2C(=O)O)o1 37.7%
CC1=NOC(=O)/C1=C/c1ccc(-c2ccc(Cl)cc2)o1 29.9%
CC1=NOC(=O)/C1=C\c1ccc(-c2ccc(Br)cc2)o1 11.9%
O=C(O)c1cc(-c2ccc(/C=C3\NC(=O)N(c4ccccc4)C3=O)o2)ccc1Cl 22.8%
Cc1ccc(NCC(=O)Nc2cccc(F)c2)cc1S(=O)(=O)N1CCCCCC1 30.7%
O=C(Cc1cccs1)Nc1nnc(SCc2ccc(C(F)(F)F)cc2)s1 21%
O=C(c1cnn2c(C(F)(F)F)cc(-c3ccccc3)nc12)N1CCOCC1 2.03%
CN(/N=C/Cc1nnnn1-c1ccc(Cl)cc1)c1ccccc1 12.9%
Fc1ccc2c(c1)C(c1ccncc1)=NNC(c1ccc(Cl)cc1)=N2 -2.03%
CCOc1ccc(S(=O)(=O)NCCC(=O)NC2CCCCC2)cc1 6.66%
CCC(C)CCN1C(N(C)C)=NC[C@@H]1CC(C)C (some centres not stated) -8.26%
COc1cc(OC)c(NS(=O)(=O)c2ccc(Cl)c(C(=O)OC(C)C(=O)N3CCCC3)c2)cc1Cl (configuration not stated) 0.34%
NS(=O)(=O)c1ccc(N/N=C/c2ccccn2)c([N+](=O)[O-])c1 9%
NS(=O)(=O)c1ccc(N/N=C/c2ccc(O)cc2O)c([N+](=O)[O-])c1 14.4%
O=C(CCC1COc2ccccc2O1)NCc1ccco1 (configuration not stated) 9.35%
Cc1cc(=O)c2c(O)c(O)ccc2o1 27.4%
CC(=O)c1cc2cc(O)ccc2o1 3.38%
O=C(CCNC(=O)C1CCN(S(=O)(=O)c2ccccc2)CC1)NCc1ccncc1 18.3%
CCCCCCn1c(N(CC)CC)nc2c1c(=O)[nH]c(=O)n2C 19.9%
Oc1c(Br)cc(/C=N/Nc2ccc(Cl)nn2)cc1Br 31.9%
O=C(O)c1ccc(/C=N/Nc2ccc(C(F)(F)F)cn2)cc1 4.16%
Oc1cccc(/C=N/Nc2ccc(Cl)nn2)c1 1.08%
Oc1ccc(/C=N/Nc2ccc(C(F)(F)F)cn2)cc1 35.9%
CCOC(=O)C1CCCN(c2c(N3CCC(N4CCCCC4)CC3)c(=O)c2=O)C1 (configuration not stated) 0.55%
CN1CCN(S(=O)(=O)c2cccc(C(=O)Nc3ccccc3N3CCOCC3)c2)CC1 8.67%
CCC(C)NC(=O)CN(c1ccc(Cl)c(Cl)c1)S(C)(=O)=O (configuration not stated) 2.27%
COc1cccc(OC)c1C(=O)NNS(=O)(=O)c1ccc2ccccc2c1 4.3%
O=[N+]([O-])c1ccc(Cl)cc1Sc1nc2ccccc2o1 3.7%
O=[N+]([O-])c1ccc(CSc2nc3ccccc3o2)cc1 1.36%
Cc1nc(CCNC(=O)CC2C(=O)NCCN2CC(C)(C)C)nc2c1CCC2 (configuration not stated) 17.9%
CC(=O)N1CCN(S(=O)(=O)c2cccc(C(=O)Nc3ccc(C)cn3)c2)CC1 10.6%
O=c1cc(CN2CCOCC2)c2ccc(O)c(O)c2o1 31.2%
Cc1c(O)ccc2c(CN3CCN(Cc4ccccc4)CC3)cc(=O)oc12 20.2%
COc1ccc(OC)c(C(=O)c2coc3ccc(O)c(CN(C)C)c23)c1 7.95%
CCCc1cc(N2CCN(C(=O)c3ccco3)CC2)n2c(nc3ccccc32)c1C#N 14.7%
Cc1ccc(S(=O)(=O)Nc2ccc(N3CCN(C)CC3)nc2)cc1 15.7%
COc1cc2nc3occc3c(OC)c2cc1OC 19.9%
COc1ccc2c(OC)c3ccoc3nc2c1OC 6.26%
CCn1nc(C)c(CN2CCCCC2C(=O)Nc2ccc(Oc3cccnc3)cc2)c1C (configuration not stated) 13.5%
CC(Oc1ccc2ccc(=O)oc2c1)C(=O)N1CCOCC1 (configuration not stated) 29.2%
O=Nc1c(O)[nH]c2ccc(F)cc12 3.33%
Cc1ccc2[nH]c(O)c(N=O)c2c1 1.83%
Cn1c(=O)c2sccc2n2c(CCCC(=O)N3CCCCC3)nnc12 7.77%
CN1C(=O)N(C)c2ccc(C=O)c3cccc1c23 1.16%
CN1c2cccc3cccc(c23)N(C)C1(C)C 23%
CC(=O)Nc1ccc(NC(=O)CN2CCN(c3ccccn3)CC2)cc1 0.46%
COc1ccc(NC(=O)CCN2CCN(S(=O)(=O)c3ccc(C(C)C)cc3)CC2)cc1 14.9%
O=C(CCN1CCN(c2ccccn2)CC1)Nc1ccc(F)cc1 2.77%
COc1ccc(NC(=O)c2ccc(N3CCOCC3)nc2)cc1 6.11%
COc1ccc(NC(=O)CCN2CCN(S(=O)(=O)c3ccc(OC)cc3)CC2)cc1 6.07%
Cc1ccc(C(=O)Nc2ccc(N3CCOCC3)nc2)cc1 1.46%
